PAD4 FP inh – blocks human protein arginine deiminase 4; Q9UM07; recombinant PAD4, RCA probe fluorescence polarization; inhibition, % at 6.36 µM; 0.41% of 330,000 active; AID 485272;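 active means percent inhibition above a cutoff equal to the mean of all tested compounds plus 3 SD, cut at about 15% in these data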
Target sequence (Q9UM07 whole entry, looked up): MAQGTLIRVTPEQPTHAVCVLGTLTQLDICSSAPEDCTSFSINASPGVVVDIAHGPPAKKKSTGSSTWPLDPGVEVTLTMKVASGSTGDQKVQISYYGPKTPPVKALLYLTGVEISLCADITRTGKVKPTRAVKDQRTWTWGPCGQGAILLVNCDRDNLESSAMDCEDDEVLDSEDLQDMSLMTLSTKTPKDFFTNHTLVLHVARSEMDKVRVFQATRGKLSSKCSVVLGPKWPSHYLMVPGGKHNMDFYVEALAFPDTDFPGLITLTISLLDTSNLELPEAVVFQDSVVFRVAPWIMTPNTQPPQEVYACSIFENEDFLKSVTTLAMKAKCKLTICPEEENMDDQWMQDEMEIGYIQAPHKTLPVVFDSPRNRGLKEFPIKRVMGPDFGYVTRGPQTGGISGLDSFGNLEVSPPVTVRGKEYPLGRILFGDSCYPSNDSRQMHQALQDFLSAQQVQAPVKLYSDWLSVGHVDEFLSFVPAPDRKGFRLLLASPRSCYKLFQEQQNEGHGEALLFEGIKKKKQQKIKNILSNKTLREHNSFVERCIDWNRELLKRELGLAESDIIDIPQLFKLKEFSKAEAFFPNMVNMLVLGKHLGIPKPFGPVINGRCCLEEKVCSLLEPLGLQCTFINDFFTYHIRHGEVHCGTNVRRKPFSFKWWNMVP
Fam108B counter – counter-screen for RBBP9 inhibitors: inhibitors of mouse Fam108B; recombinant Fam108B, FP-Rh probe fluorescence polarization; inhibition, % at 9.51 µM; 0.33% of 300,000 active;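 active means inhibition above the screen mean inhibition plus 3 SD, computed separately per campaign, cut at about 18% in these data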;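 further: inhibitors lower polarization as less probe binds the enzyme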
LYPLA1 counter – blocks human lysophospholipase 1, a PME1 counter-screen. O75608. recombinant LYPLA1, FP-Rh probe fluorescence polarization. inhibition, % at 5.9 µM. 0.16% of 320,000 active. AID 2174;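 active means inhibition above the mean of all tested compounds plus 3 SD, set per campaign, cut at about 14% in these data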;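 further: inhibitors block serine hydrolase probe labeling of LYPLA1 so polarization falls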
GSTO1 inh – counter-screen for RBBP9 inhibitors: inhibitors of human GSTO1. AID 1974. recombinant GSTO1, activity-based probe fluorescence polarization. P78417. inhibition, % at 5.96 µM. 1.1% of 300,000 active;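 active means inhibition above the campaign mean inhibition plus 3 SD, cut at about 35% in these data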
PME-1 primary – blocks human protein phosphatase methylesterase 1. Q9Y570. recombinant PME-1, FP-Rh probe fluorescence polarization. inhibition, % at 5.9 µM. 0.53% of 320,000 active;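 active means inhibition above the campaign mean of all compounds plus 3 SD, cut at about 26% in these data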;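 further: competitive labeling of PME-1 active site by serine hydrolase directed probe; inhibitors block probe labeling so polarization falls and inhibition rises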
LYPLA2 inh – blocks human lysophospholipase 2, a PME1 counter-screen. inhibition, % at 5.9 µM. recombinant LYPLA2, FP-Rh probe fluorescence polarization. 0.38% of 320,000 active. O95372;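 active means inhibition above the screen-wide mean plus 3 SD, limit set per campaign, cut at about 26% in these data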
Fam108b confirm – confirmation of mouse Fam108b serine hydrolase inhibitors | shares compounds with Fam108B counter | recombinant Fam108b, FP-Rh probe fluorescence polarization | inhibition, % at 9.51 µM | 44% of 930 active;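 active means inhibition above a limit from the primary screen, the mean over all compounds plus 3 SD, cut at about 19% in these data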;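 further: inhibitors free the probe so polarization falls as inhibition rises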
Fam108b ABPP HTS – inhibits mouse Fam108b in gel-based ABPP. shares compounds with Fam108B counter. recombinant Fam108b, fluorophosphonate probe. inhibition, % at 20 µM. 44% of 260 active; in the data active means inhibition above about 40%
GSTO1 confirm – GSTO1 (human) inhibition, confirmation; recombinant GSTO1, probe fluorescence polarization; 54% of 2,400 active; AID 2176; inhibition, % at 5.96 µM; shares compounds with GSTO1 inh;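 active means inhibition above the primary screen's cutoff, its mean inhibition plus 3 SD, cut at about 35% in these data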;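 further: loss of polarization as inhibitors block binding of rhodamine sulfonate ester activity probe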
GSTO1 recomb ABPP – blocks recombinant human glutathione S-transferase omega 1. AID 463110. recombinant GSTO1, gel ABPP SE-Rh probe fluorescence. 30% of 130 active. shares compounds with GSTO1 inh. inhibition, % at 1 µM;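 active means inhibition of the enzyme GSTO1 above about 75%, limit read from the data; inactive means inhibition below that limit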
LYPLA1 conf – counter-screen for PME1 inhibitors: confirmation of human LYPLA1 inhibitors | inhibition, % at 5.9 µM | recombinant LYPLA1, FP-Rh probe fluorescence polarization | shares compounds with LYPLA1 counter | AID 2233 | 69% of 480 active;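 active means mean inhibition across replicates above the hit cutoff set in the primary screen, cut at about 15% in these data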;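 further: loss of FP-Rh probe labeling of LYPLA1 seen as lower polarization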
LYPLA2 conf – LYPLA2 (human) inhibition, confirmation counter-screen; shares compounds with LYPLA2 inh; recombinant LYPLA2, FP-Rh probe fluorescence polarization; inhibition, % at 5.9 µM; 72% of 1,100 active;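 active means mean inhibition across replicates above the hit cutoff set in the primary screen, cut at about 26% in these data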;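 further: blocked labeling of the enzyme by serine hydrolase FP-Rh probe lowers polarization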
PAD4 FP conf – PAD4 (human) inhibition, confirmed | shares compounds with PAD4 FP inh | inhibition, % at 6.36 µM | recombinant PAD4, RCA probe fluorescence polarization | 28% of 1,200 active;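 active means mean inhibition across replicates above the hit cutoff set by the earlier primary screen, cut at about 15% in these data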;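 further: inhibitors block active-site labeling by the probe so polarization falls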
Numbers stand for hits; 0 = inactive; - = no result given; ! = not confirmed by another sample. Compounds with a hit are over-represented: about 1.7% of the library has one in this group of screens.

SMILES | PAD4 FP inh | Fam108B counter | LYPLA1 counter | GSTO1 inh | PME-1 primary | LYPLA2 inh | GSTO1 confirm | others
C=CCn1c(O)c(C(C)=NCC2CCCO2)c(=O)[nH]c1=O (stereo not drawn) | 0 | 0 | 0 | 0 | 0 | 0 | -
CCCN1CCC[C@@H](c2cccc(O)c2)C1 | 0 | 0 | 0 | 0 | 0 | 0 | -
C=CCn1c(O)c(C(CC)=Nc2ccc(N(C)C)cc2)c(=O)[nH]c1=O | 30 | 0 | 0 | 65 | 0 | 0 | 0 | PAD4 FP conf=0
Cc1nonc1OCCNc1ccc([N+](=O)[O-])c2cccnc12 | 0 | 0 | 0 | 0 | 0 | 0 | -
CCC(=O)c1ccc(OCC(=O)N2CCN(CC(=O)Nc3ccccc3C(F)(F)F)CC2)cc1 | 0 | - | - | - | - | - | -
Cc1nc(CCl)cc(=O)[nH]1 | 0 | 0 | 0 | 68.6 | 0 | 0 | 77.0 | GSTO1 recomb ABPP=0
COc1cc2c(cc1O)[C@@H]1Cc3ccc(OC)c(O)c3CN1CC2 | 0 | 0 | 0 | 69.4 | 0 | 0 | 0
c1ccc(-c2[nH]c(-c3ccccc3)[n+](CC3CO3)c2-c2ccccc2)cc1 (stereo not drawn) | 0 | 0 | 0 | 84.3 | 0 | 0 | 84.4 | GSTO1 recomb ABPP=0
O=C(CCl)NCC1CCCO1 (stereo not drawn) | 0 | 0 | 0 | 51.4 | 0 | 0 | 65.0
CCC1=CCN(CCc2c(C)[nH]c3ccccc23)CC1 | 0 | 0 | 0 | 0 | 0 | 0 | -
CCN(CC)C(=O)c1ccc2c(c1)C1C(Cl)C(Sc3ccccc3[N+](=O)[O-])CC1C(C(=O)O)N2 (stereo not drawn) | 0 | 46.6 | 0 | 52.4 | 0 | 0 | 48.6 | Fam108b confirm=0
N#Cc1c(/N=C/c2ccc(O)cc2O)sc2c1C1CCN2CC1 | 0 | 0 | 0 | 0 | 0 | 0 | -
N/C(=N\N=C/c1ccc(-c2ccc(O)c(C(=O)O)c2)o1)N[N+](=O)[O-] | 0 | 18.6 | 0 | 40.0 | 0 | 0 | 57.3 | Fam108b confirm=23.8
C[n+]1c(-c2ccccc2)c2cc(N)ccc2c2ccc(N)cc21 | 81.2 | 104.3 | 89.1 | 104.2 | 115.8 | 115.7 | 89.6 | Fam108b confirm=70.4;Fam108b ABPP HTS=40.0;LYPLA1 conf=67.9;LYPLA2 conf=75.5;PAD4 FP conf=74.1
O=C1NC(=O)C(=Cc2csc3ccccc23)C(=O)N1 | 0 | 0 | 0 | 0 | 0 | 0 | -
CN1CCN(c2c(C#N)c(C(F)(F)F)nn2C)CC1 | 0 | 0 | 0 | 0 | 0 | 0 | -
CCC(=O)OC(Cc1ccccc1)(c1ccccc1)[C@H](C)CN(C)C (stereo partly drawn) | 0 | - | - | - | - | - | -
Nc1c(C(=O)OCc2ccccc2)c2nc3ccccc3nc2n1Cc1cccs1 | 25 | 0 | 0 | 51 | 0 | 0 | 0 | PAD4 FP conf=0
CN1CCc2cc3c(c4c2C1Cc1ccccc1-4)OCO3 (stereo not drawn) | 58 | 0 | 0 | 77 | 0 | 0 | 63 | PAD4 FP conf=0
O=C(COc1ccc(Cl)cc1)N1CCN(C/C=C/c2ccccc2)CC1 | 0 | 0 | 26 | 0 | 0 | 70 | - | LYPLA1 conf=24;LYPLA2 conf=77
CCN(CC)C(=O)c1ccc(NC(=O)c2cccc(S(=O)(=O)N3CCN(Cc4ccccc4)CC3)c2)cc1 | 0 | 0 | 0 | 0 | 0 | 0 | -
C=CCn1c(O)c(C(CC)=Nc2ccc3c(c2)CCC3)c(=O)[nH]c1=O | 0 | 0 | 0 | 0 | 0 | 0 | -
CN(C)[C@@H]1C(=O)C(C(N)=O)=C(O)[C@@]2(O)C(=O)C3=C(O)c4c(O)cccc4[C@@](C)(O)C3[C@H](O)C12 (stereo partly drawn) | 0 | 32.0! | 0 | 62.2 | 0 | 0 | 65.7! | Fam108b confirm=34.3
CN1CCc2cc(O)cc3c2[C@H]1Cc1ccc(O)c(O)c1-3 | 0 | 0 | 0 | 99.0 | 0 | 0 | 0
O=[N+]([O-])c1ccc(NCc2ccccc2)c2nonc12 | 0 | 20.9 | 53.4 | 0 | 56.2 | 64.0 | - | Fam108b confirm=38.4;Fam108b ABPP HTS=0;LYPLA1 conf=36.0;LYPLA2 conf=50.0
SMILES | PAD4 FP inh | Fam108B counter | LYPLA1 counter | GSTO1 inh | PME-1 primary | LYPLA2 inh | GSTO1 confirm | others
COc1cc2c(cc1O)C[C@H]1c3c(cc(O)c(OC)c3-2)CCN1C | 0 | 0 | 0 | 0 | 0 | 0 | -
CCCCn1c(NS(=O)(=O)c2ccccc2)c(C(=O)OCC)c2nc3ccccc3nc21 | 63 | 0 | 0 | 66 | 0 | 0 | 66 | PAD4 FP conf=0
Cc1ccccc1-n1c(O)c(C=Nc2ccc(N(C)C)cc2)c(=O)[nH]c1=O | 0 | 0 | 0 | 45 | 0 | 0 | 0
O=C(NC1(C(F)(F)F)Oc2ccc(Cl)cc2O1)N1CCC2(CC1)OCCO2 (stereo not drawn) | 0 | 0 | 0 | 62.5 | 0 | 0 | 0
Cc1ccccc1O | 0 | - | - | - | - | - | -
O=C(CCC(=O)N1C[C@H]2C[C@@H](C1)c1cccc(=O)n1C2)NCc1ccccc1 | 0 | 0 | 0 | 0 | 0 | 0 | -
COC(=O)C1=C(c2ccc(-c3ccccc3)c(F)c2)C[C@@H]2CC[C@H]1N2C(=O)NCCOc1ccccc1Cl | 0 | - | 0 | - | 0 | 0 | -
CC(=O)O[C@@]12CO[C@@H]1C[C@H](OC1OCC(O)C(O)C1O)[C@@]1(C)C(=O)[C@H](O)C3=C(C)[C@@H](OC(=O)[C@H](O)[C@@H](NC(=O)c4ccccc4)c4ccccc4)C[C@@](O)([C@@H](OC(=O)c4ccccc4)C12)C3(C)C (stereo partly drawn) | 0 | 0 | 0 | 0 | 0 | 0 | -
COc1cccc(C2(O)CCN(CC(=O)Nc3nc(C)cs3)CC2)c1 | 0 | 0 | 0 | 0 | 0 | 0 | -
FC(F)(F)Oc1ccc(NC2=NCCCS2)cc1 | 0 | 0 | 0 | 0 | 0 | 0 | -
Cc1ccccc1N1C(=O)/C(=C/c2ccco2)C(=O)NC1=S | 0 | 77.1 | 0 | 35.7 | 0 | 46.6 | - | Fam108b confirm=67.7;Fam108b ABPP HTS=70.0;LYPLA2 conf=31.8
COC(=O)C1=C(c2ccccc2OCc2ccccc2)C[C@@H]2CC[C@H]1N2C(=O)NCc1cccc(C(F)(F)F)c1 | 0 | - | 0 | - | 0 | 0 | -
O=P1(Oc2ccccc2)C[C@@H](O)[C@@H](O)[C@H](COCc2ccccc2)O1 (stereo partly drawn) | 0 | 0 | 0 | 72.6 | 0 | 0 | 0
O=C1NC(=O)C(=CN2CCc3ccccc32)C(=O)N1 | 0 | 0 | 0 | 39 | 0 | 0 | 0
O=C(CCC(=O)N1CCOc2ccc(Cl)cc21)N1CCC2(CC1)OCCO2 | 0 | 0 | 0 | 0 | 0 | 0 | -
